# CYP2C9 act: increases human cytochrome P450 2C9 activity; 96,000 compounds, 1.4% hits; activation factor at 5 µM; P11712; recombinant CYP2C9, luciferin-H conversion, luminescence; active compounds read high; factor 1 = untreated enzyme, 0 = blocked;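 active = activation factor of 2 or more for CYP2C9 at a 5 µM dose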;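 note: 0 = sulfaphenazole-blocked wells and 1 = vehicle-only wells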
# Target sequence (P11712 whole entry, looked up): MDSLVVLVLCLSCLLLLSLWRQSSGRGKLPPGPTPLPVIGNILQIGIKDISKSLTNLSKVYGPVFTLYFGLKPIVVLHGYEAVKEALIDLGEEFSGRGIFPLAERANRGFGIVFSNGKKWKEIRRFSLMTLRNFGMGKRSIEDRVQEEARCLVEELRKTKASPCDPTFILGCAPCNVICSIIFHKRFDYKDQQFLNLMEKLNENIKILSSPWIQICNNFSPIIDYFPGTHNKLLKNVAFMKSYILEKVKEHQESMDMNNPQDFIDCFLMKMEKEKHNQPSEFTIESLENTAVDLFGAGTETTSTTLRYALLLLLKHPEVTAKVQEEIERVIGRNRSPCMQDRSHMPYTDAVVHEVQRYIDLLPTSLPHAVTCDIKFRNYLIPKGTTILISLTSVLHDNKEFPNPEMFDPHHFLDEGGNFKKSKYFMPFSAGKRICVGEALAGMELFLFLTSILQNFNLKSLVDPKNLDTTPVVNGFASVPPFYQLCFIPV
# CYP2C19 activ: activators of human cytochrome P450 2C19 | 96,000 tested, under 10 active | AID 1025 | P33261 | activation factor at 5 µM | recombinant CYP2C19, luciferin-H EGE luminescence; active compounds read high; 0 = fully inhibited enzyme, 1 = untreated enzyme;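 active = activation factor of at least 2 at 5 µM in the primary screen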;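 note: 0 = wells with 2.5 mM tranylcypromine and 1 = vehicle-only wells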
# CYP2C19 inhib: blocks human cytochrome P450 2C19; inhibition, % at 5 µM; CYP2C19 Supersomes, luciferin-H EGE luminescence, 30 min; 96,000 compounds, 21% hits; P33261;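 active = CYP2C19 inhibition above a set limit at 5 µM in the primary screen, cut at about 50% in these data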;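 note: plate controls were negative control wells for no effect and 2.5 mM tranylcypromine positive control for full effect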
# CYP2C9 inh: inhibitors of human CYP2C9. P11712. CYP2C9 Supersomes, luciferin-H conversion, luminescence. inhibition, % at 5 µM. 96,000 compounds, 20% hits;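 active = blocking of liver enzyme CYP2C9 beyond about 50% at 5 µM, limit read from the data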
# Measles CPE: protection of cells from measles virus; Measles virus-infected cells, CPE protection, absorbance; protection (pct of control), % at 4 µM; 140,000 compounds, 1.5% hits; AID 841; in the data active = protection mostly above about 24%, no sharp cut-off; inactive = mostly below about 26%
# Numbers without * were called inactive; x = not tested or not shown. Shown are actives, neighbours in structure and some others; about 22% of the full set was active somewhere.
SMILES,CYP2C9 act,CYP2C19 activ,CYP2C19 inhib,CYP2C9 inh,Measles CPE
Cn1cc(SCC(=O)NCc2ccc3c(c2)OCO3)c2ccccc21,0.3,0,100*,69*,9
O=C(NCC(c1cccnc1)N1CCN(c2ccccc2)CC1)OCc1ccccc1 (configuration not stated),x,x,x,x,8
O=c1c2c3nc4ccccc4nc3n(-c3cccc(F)c3)c2ncn1Cc1ccc2c(c1)OCO2,1,1,-2,0,x
CCOC(=O)c1ccccc1NC(=O)CSc1nnc(COc2ccccc2)n1CC,1,0.1,89*,2,53*
COC(=O)c1cccc(NC(=O)NC2CCCN2S(=O)(=O)c2ccc(Cl)cc2)c1 (configuration not stated),0.5,0.8,24,54*,7
COc1ccc(N(Cc2ccccc2)C(=O)CSc2nnc(Cn3nnc4ccccc43)o2)cc1,0.3,0.6,42,74*,5
O=C(NC(=S)Nc1cccc(NC(=O)c2ccccc2Cl)c1)c1cccs1,x,x,x,x,12
C=CCn1c(SCc2nc3ccccc3nc2C)nnc1-c1ccoc1C,1.4,0,95*,-39,1
Cc1ccc(-c2nnc3sc(CCc4ccccc4)nn23)cc1,0.2,0.3,65*,76*,6
Cc1ccc(NC(=O)C(=O)c2c(-c3ccccc3)cc3ccccn23)cc1S(=O)(=O)N1CCOCC1,1.2,0.1,88*,-18,7
COc1cc(C(=O)N2CCN(Cc3ccccc3C(F)(F)F)CC2)cc(OC)c1OC,1.2,0.8,23,-21,10
O=S1(=O)NC(=NCc2ccccc2)c2ccccc21,0.9,0.4,60*,5,23
CCOC(=O)c1c(C)[nH]c(C(=O)COC(=O)c2ccccn2)c1C,0.4,0.7,34,56*,26
Cc1ccc(SCCNC(=O)c2ccccc2C)cc1,0.1,0.1,90*,89*,6
CCOC(=O)C(NCCCO)c1ccccc1 (configuration not stated),1,0.9,6,5,30
Cn1c(=O)c(C(=O)c2ccccc2)nc2ccccc21,1.4,0.6,43,-41,21
COc1ccc(N(C)S(=O)(=O)c2cccc(C(=O)OC(C(=O)Nc3cc(C)cc(C)c3)c3ccccc3)c2)cc1 (configuration not stated),x,x,x,x,22
O=C(O)CCCCn1c(SCC(=O)Nc2ccccc2C(F)(F)F)nc2ccsc2c1=O,x,x,x,x,14
C=C(C)C(=O)OC1(C(F)(F)F)Oc2cc(C)ccc2NC1=O (configuration not stated),0.6,0.4,63*,39,9
Cc1nnc2n(-c3ccccc3)c(=O)c3c4c(sc3n12)COC(C)(C)C4,1.1,1.1,-7,-12,8
O=C(c1coc(=O)c2ccccc12)N1CCN(Cc2ccccc2)CC1,1.3,0.4,55*,-30,3
CC1CC(C)CN(S(=O)(=O)c2cccc3cccnc23)C1 (configuration not stated),2.5*,0.3,68*,-155,5
Cc1nc(-c2cccc(S(=O)(=O)N3CCCCCC3)c2)cs1,0.3,0.1,95*,66*,4
CC(=O)N1CCc2cc(S(=O)(=O)NCCN3CCC(C)CC3)ccc21,1,0.5,51*,3,38*
CC(=O)c1ccc(NC(=O)Nc2cccc(Cl)c2)cc1,0.8,1,3,24,22
SMILES,CYP2C9 act,CYP2C19 activ,CYP2C19 inhib,CYP2C9 inh,Measles CPE
CCCCP(=O)(c1ccccn1)c1ccccn1,1,0.9,6,1,x
CCCn1c(N)c(C(c2ccc(C(=O)OC)cc2)N2CCN(c3ccccc3)CC2)c(=O)[nH]c1=O (configuration not stated),0.9,1.1,-11,12,42*
CCOC(=O)C1CCCCN1Cc1cc(Cl)ccc1O (configuration not stated),0.1,0,99*,94*,3
CCc1c(C(=O)Nc2cc(C)cc(C)c2)[nH]c(C)c1C(C)=O,0.4,0.6,44,60*,6
O=C(Cn1cc(C(F)(F)F)ccc1=O)N/N=C/c1cccc(Cl)c1Cl,x,x,x,x,5
Cc1ccc(CN2CCN(c3ncccn3)CC2)o1,0.7,0.3,68*,31,2
Cc1nn(-c2ccccc2)c(Cl)c1C1C(C#N)=C(N)OC2=C1C(=O)CC(C)(C)C2 (configuration not stated),0.3,0.6,39,69*,6
CC(C)(C)C(=O)Nc1ccc(-c2cn3ccsc3n2)cc1,0.9,0.8,16,5,3
NC[C@@]12CCCC1C1CCC2C1 (some centres not stated),1.1,1.1,-12,-14,20
CCCn1c(N2CCN(CC(=O)c3c(C)n(C)c4ccccc34)CC2)nc2c1c(=O)[nH]c(=O)n2C,0.8,0.8,22,20,12
CCC(CC)C(=O)Nc1nc(-c2ccc3c(c2)CCN3C(=O)C2CC2)c(C)s1,0.2,0.7,33,81*,22
COC(=O)c1cc2ccsc2n1Cc1nc(-c2cccc(Cl)c2)oc1C,0,0.5,52*,99*,9
O=C(O)c1ccccc1C(=O)N1CCN(c2ccccc2)CC1,1,1.1,-6,2,45*
Cc1onc(-c2ccccc2)c1C(=O)NCCc1c[nH]c2ccccc12,0.4,0.4,59*,56*,9
CCOC(=O)c1cc(NC(=O)Nc2ccccc2OC)c(C)nc1C,0.8,0.9,10,21,3
CCOc1ccc2nc(NS(=O)(=O)c3ccc(NC(C)=O)cc3)sc2c1,0.8,1,5,15,26
COc1ccc(S(=O)(=O)Nc2ccc(NC(C)=O)cc2)cc1,0.1,0,97*,90*,16
Cc1ccc(-c2cc(-c3ccccc3C)[nH]n2)c(O)c1,x,x,x,x,18
COCCNC(=O)CN(Cc1ccc2c(c1)OCO2)C(=O)CCC(=O)Nc1nccs1,1.1,1,-3,-9,16
C=C1C2(C(=O)Nc3ccc(SC(F)F)cc3)CCC(C2)C1(C)C (configuration not stated),x,x,x,x,17
Cc1ccc(C)c(NC(=O)/C(C#N)=C/c2cn(CC(=O)NCc3ccco3)c3ccccc23)c1,x,x,x,x,1
NC(=O)c1cc(-c2ccccc2)sc1NC(=O)Cc1ccc(S(=O)(=O)N2CCOCC2)s1,0.5,0.9,14,52*,6
O=C(Cn1ncc2ccccc21)N1CCc2ccccc21,0.6,0.7,31,43,45*
CCOc1ccc(C(=O)C(CN2CCOCC2)c2ccccc2)cc1 (configuration not stated),x,x,x,x,16
Cc1ccsc1-c1nc(C(N)=O)c2[nH]c(=O)n(-c3ccc(Cl)cc3)c2n1,x,x,x,x,6

# Assay outcomes: PubChem BioAssay, several laboratories
